Among all 350,000 compounds or so, about 550 (0.16%) were called active. The list comes from a sample in which actives are over-represented; it also holds similar structures and randomly drawn compounds. A number with no mark means an inactive call. No stated cut-off is given here; in the data, active means activation mostly above about 9.7% (no sharp cut-off); inconclusive means no clear call, values can overlap the other calls; inactive means mostly below about 3.7%.

The nature of this assay: induces V. cholerae light production without autoinducers, primary screen, BH1578 luxS cqsA deficient, single point (AID 588436). As to conditions: V. cholerae BH1578 lux reporter, luminescence, 6 h, at 18.7 µM; hits give high values.
For the compound `Cc1ccc(CNC(=O)C2CCCN2S(=O)(=O)c2ccc3c(c2)C(C)(C)C(=O)N3C)cc1` (stereo not drawn), the activation was -0.135%. The entry for `Cc1cccc(C(=O)OCC(=O)NC(C)C2CC3CCC2C3)c1O` (stereo not drawn) is “inactive”. Regarding `O=C(O)CCCCCCCCc1cn(CN2C(=O)c3ccccc3C2=O)nn1`, the activation is -0.601%. For `COc1ccc(N2C(=O)NC(NS(=O)(=O)c3ccc(Cl)cc3)(C(F)(F)F)C2=O)cc1` (stereo not drawn), the activation is 0.575%. On to `COc1ccc2[nH]c(=O)c(CN(Cc3cccnc3)S(=O)(=O)c3ccccc3F)cc2c1`, for which the activation was 0.282%. To `COc1ccc(N2CCN(C(=O)c3cn(C)c4ccc(S(=O)(=O)N5CCOCC5)cc4c3=O)CC2)cc1` belongs 1.02%. On to `CC(=O)OC(C)C[N+](C)(C)C` (stereo not drawn), for which the activation was 22.9% (active). Turning to `CN(C)c1ccc(CNC2C3CC4CC(C3)CC2C4)cc1` (stereo not drawn), the activation is -0.358%.

As to `Cc1onc(-c2ccccc2)c1C(=O)N1CCOCC1`, the activation is 16.7% (active).

Take `O=C(CCN1C(=O)c2ccccc2C1=O)C1=NN[C@@H]2C(=O)N(c3ccc(F)cc3)C(=O)[C@H]12`: the activation is 1.21%. To `Cc1oc2cc3oc(=O)ccc3cc2c1C` belongs -0.488%; to `Cc1noc(C)c1S(=O)(=O)N(C)Cc1ccccc1`, “inactive”; to `CCNc1nc(NCC)nc(N(C)n2cnnc2)n1`, -0.319%. On to `CC(=O)N1CCN(C(=O)C2(NC(=O)Nc3ccc(C)cc3)CCCCC2)CC1`, for which the activation was -0.583%. Consider `COC(=O)C1=C(C)N=C2SC(C)C(=O)N2C1/C=C/c1ccccc1` (stereo not drawn), for which the activation entry was “inactive”.

With `O=C(Nc1ccc(F)cc1)c1cc2c(s1)CCCC2`, the activation is 0.953%. To `COc1ccc2c(c1)c(C(=O)N/N=C/c1cccs1)c(C)n2C` belongs -0.575%. In the case of `CC(C)CNC(=O)COC(=O)/C=C/c1ccccc1[N+](=O)[O-]`, the activation is 13.6%. On to `COc1ccc(-c2cc(C)nc3nc(N)nn23)cc1`, for which the activation is -1.41%. For `Cc1cc(C)c(S(=O)(=O)N(C)CC(=O)NCC2CCCO2)c(C)c1` (stereo not drawn), the activation was -0.212%.

On to `CCn1c2c(c3ccc(OC)cc31)CCCC2=O`, for which the activation result was “inactive”. As to `CCCCNC(=O)C1CCCN(S(=O)(=O)c2ccc(S(=O)(=O)NCC(C)C)cc2)C1` (stereo not drawn), the activation is -0.448%. For the compound `NC(=O)C1CC=CCC1C(=O)OCC(Cl)=C(Cl)Cl` (stereo not drawn), the activation is -0.395%.

Source of the values: PubChem BioAssay AID588436 (Broad Institute, 2011).
